Experimental data as given in PubChem BioAssay (NCI).
Compounds without any hit were thinned out: in the full panel of roughly 79,000, 15% have a hit. Rule as the data show it: active = growth inhibition above about 70%; inactive = the rest.

What was measured:
[1] = NCI Yeast Anticancer Drug Screen. Data for the rad50 strain (AID 155);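 also: 0% = growth of vehicle-only cultures of the same strain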; conditions: S. cerevisiae rad50 strain growth inhibition; at 50.0 µM; stronger effect = higher value
Procedure, shortened: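 Relative growth inhibition (compound vs vehicle) was measured in yeast with a defined repair-gene alteration.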

[2] = NCI Yeast Anticancer Drug Screen. Data for the mec2-1 strain (AID 157); conditions: S. cerevisiae mec2-1 strain, at 50.0 µM, stronger effect = higher value
Procedure, shortened: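 Vehicle-treated cultures served as reference for growth inhibition of compound-exposed mec2-1 yeast.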

[3] = NCI Yeast Anticancer Drug Screen. Data for the sgs1 mgt1 strain (AID 161);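 also: 0% = growth of cultures given vehicle only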; conditions: S. cerevisiae sgs1 mgt1 strain, at 50.0 µM, stronger effect = higher value
Procedure, shortened: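 Genetically altered yeast, compound exposure, growth inhibition relative to vehicle.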

[4] = NCI Yeast Anticancer Drug Screen. Data for the cln2 rad14 strain (AID 165);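 also: 0% = growth equal to vehicle treated cultures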; conditions: S. cerevisiae cln2 rad14 strain, at 50.0 µM, stronger effect = higher value
Procedure, shortened: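 Each compound was tested on cln2 rad14 yeast. Inhibition of growth was calculated against vehicle-exposed controls.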

[5] = NCI Yeast Anticancer Drug Screen. Data for the bub3 strain (AID 167); conditions: S. cerevisiae bub3 mutant strain, at 50.0 µM, stronger effect = higher value
Procedure, shortened: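 Screening used yeast with an engineered genetic alteration affecting cell cycle control. Compound-exposed cultures were compared with vehicle cultures, and reduced growth was taken as inhibition.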

[6] = NCI Yeast Anticancer Drug Screen. Data for the mlh1 rad18 strain (AID 175); conditions: S. cerevisiae mlh1 rad18 strain growth inhibition; at 50.0 µM; stronger effect = higher value
Procedure, shortened: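 Vehicle-treated cultures served as the reference for growth inhibition in a yeast strain carrying DNA damage repair alterations exposed to each compound.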

Measured: growth inhibition

C=CC1ON(C)CCc2cc(OC)c(OC)cc21 (centres undefined)
inactive: [1] -4.9% | [2] -1% | [3] -53.5% | [4] 15.1% | [5] -1.8% | [6] -9.9%

Cc1ccc2c(c1)P(=O)(O)c1cc(C)ccc1O2
inactive: [1] -45.4% | [2] -13.2% | [3] 23.6% | [4] 3.2% | [5] -9.6% | [6] -8.55%

ClCCc1ccccc1CC1=NCCc2ccccc21
inactive: [1] 18.6% | [2] -26.4% | [3] -23.7% | [4] 6.3% | [5] -12.8% | [6] 54.8%

COC(=O)/C(C#N)=C\N1CCNC1=S
inactive: [1] -54.8% | [2] -62.8% | [3] -35.9% | [4] -15.9% | [5] -10.4% | [6] -19.5%

Cc1c2ccn3c(=O)c4ccccc4cc3c2c(C)c2c1[nH]c1ccccc12
inactive: [1] 56.1% | [2] 15.2% | [3] 9.45% | [4] 16.7% | [5] 21.8% | [6] 26.6%

C#CCC(C)(C)C(N)=O
inactive: [1] -10.7% | [2] -6.85% | [3] 3.4% | [4] -35.8% | [5] -6.05% | [6] -8.5%

CSC(=N/N=C(\C)c1ccccn1)SC
inactive: [1] 0.45% | [2] 6% | [3] 5.3% | [4] -46.2% | [5] -11.7% | [6] 5.85%

COc1cc2c(cc1OC)NC(C)=CC(C)=N2
inactive: [1] -14.3% | [2] 5.1% | [3] 0.3% | [4] 25.2% | [5] 25.7% | [6] 15.9%

N#CCCN(CCC#N)C(=O)Nc1cccc2ccccc12
inactive: [1] 10.2% | [2] -9.15% | [3] 5.7% | [4] 12.8% | [5] -2.25% | [6] -16.5%

CCCCCCCCCCCc1noc2c1C(=O)C(O)CC2 (centres undefined)
inactive: [1] 36.5% | [2] -3.05% | [3] -1.05% | [4] 40.4% | [5] -69% | [6] 5.25%

c1ccc(-c2cc(-c3ccccc3)nc(-c3ccncc3)c2)cc1
inactive: [1] -16.1% | [2] -35.3% | [3] 2.9% | [4] 13.8% | [5] 1.55% | [6] -63.7%

CC(O)C(C)[N+](=O)[O-] (centres undefined)
inactive: [1] 9.4% | [2] 0.5% | [3] -2.8% | [4] 11.6% | [5] 5.7% | [6] -1.05%

O=[N+]([O-])c1ccc(-n2cnc3c(Cl)ncnc32)cc1
inactive: [1] 1.2% | [2] 35.9% | [3] 14.6% | [4] -0.55% | [5] 28.4% | [6] 0.6%

Nc1ccc2c(c1)C1Oc3ccccc3CC1CO2 (centres undefined)
inactive: [1] 33% | [2] 6.55% | [3] 20.1% | [4] 8.05% | [5] 12.8% | [6] 47.2%

CC(=O)Nc1cc2cc(NS(=O)(=O)c3ccc(Cl)c(Cl)c3)ccc2oc1=O
inactive: [1] 8.35% | [2] -1.55% | [3] 0.35% | [4] 19.9% | [5] -4% | [6] 10.4%

CCCCCCCCCCCCC(Br)C(=O)OCC (centres undefined)
inactive: [1] 7.55% | [2] -7.6% | [3] 16.1% | [4] -5.2% | [5] -6.6% | [6] 3.95%

CC(=O)Nc1ccc(/C=N/Nc2c3ccccc3nc3ccccc23)cc1
inactive: [1] -3.3% | [2] 13.8% | [3] 0.3% | [4] -4.4% | [5] 6.75% | [6] 0.4%

O=C(Nc1ccc(Cl)c(Cl)c1)OC1C=CS(=O)(=O)C1 (centres undefined)
inactive: [1] -7.9% | [2] -5.95% | [3] -12.3% | [4] 7.7% | [5] 3.5% | [6] -0.15%

Cc1ccc(S(=O)(=O)OCCNc2ccc([N+](=O)[O-])cc2[N+](=O)[O-])cc1
inactive: [1] 2% | [2] 6.8% | [3] 6.45% | [4] 11.8% | [5] 2.9% | [6] 7.85%

C/C(CC(O)(C(F)(F)F)C(F)(F)F)=N\NC(N)=O
inactive: [1] -38.5% | [2] -44.5% | [3] -22.5% | [4] -1.45% | [5] -5.35% | [6] -15.8%

C=C1C2CCC3(CCC4C5(C)CCCC4(C=NC5)C3C2)C1O (centres undefined)
inactive: [1] 8.5% | [2] -10.7% | [3] 3.6% | [4] 6.75% | [5] -7.3% | [6] 1.6%

CC1=CCC2(C#N)CCC1C2O (centres undefined)
inactive: [1] 15.2% | [2] 17.8% | [3] 8.1% | [4] 22.4% | [5] 10.4% | [6] 17.6%

CC(=O)[C@@]1(c2ccccc2)N(C(=O)c2ccccc2)[C@@]1(C)C(=O)c1ccccc1
inactive: [1] 22.1% | [2] 2.25% | [3] 14.4% | [4] 53.1% | [5] 3.85% | [6] -0.75%

CN(C)CCCC(O)c1cccc2ccccc12 (centres undefined)
inactive: [1] 25.4% | [2] -12.6% | [3] 10.7% | [4] -4.65% | [5] 0.8% | [6] 24.4%

CC12CCCC=C1C(C)(C)C(O)CC2 (centres undefined)
inactive: [1] 3.45% | [2] 1.7% | [3] 2.95% | [4] 7.3% | [5] -26.8% | [6] 0.8%

CC(=O)Nc1cc2c(cc1Br)Cc1cc(Br)ccc1-2
inactive: [1] -4.15% | [2] -4.1% | [3] -8.2% | [4] -4.5% | [5] 1.1% | [6] -14.2%

Cc1ccc(NC(=O)/C(CC(=O)c2c[n+](=O)c3ccccc3n2O)=N\NC(=O)C[n+]2ccccc2)cc1
inactive: [1] 14.1% | [2] -1.25% | [3] -1.75% | [4] 24.8% | [5] 20.3% | [6] -0.85%

CC1=NN(c2ccccc2)C(=O)/C1=C\c1ccccc1
inactive: [1] 15.6% | [2] 16.9% | [3] 24.7% | [4] 10.1% | [5] 33.5% | [6] 21.6%

CC/C=N/Nc1ccc([N+](=O)[O-])cc1[N+](=O)[O-]
inactive: [1] 15.6% | [2] -9.1% | [3] 4.6% | [4] 3.3% | [5] 1.6% | [6] 22.6%

O=C(NCc1ccccc1)NCN1CCOCC1
inactive: [1] 20.7% | [2] -0.85% | [3] 5.15% | [4] 0.45% | [5] 5.65% | [6] -11.3%

COCCCN1COCC(COc2ccc(Cl)cc2)OC1 (centres undefined)
inactive: [1] -17.9% | [2] -35% | [3] -32.2% | [4] -23.2% | [5] -36.6% | [6] -27.9%

Cc1cccc(Cl)c1N=Nc1c(C)nn(C(N)=S)c1C
inactive: [1] 29.8% | [2] 8.75% | [3] 38% | [4] -33% | [5] -0.55% | [6] 17.1%

CCCCCN(C(=O)CCC)c1ccccc1
inactive: [1] 45.8% | [2] 8.5% | [3] 24.5% | [4] 17.7% | [5] 3.2% | [6] 41.8%

C=CC12c3c4cc(OC)cc3OC1C(O)CCC2CC4 (centres undefined)
inactive: [1] -8.05% | [2] 8.85% | [3] -6.2% | [4] 9.85% | [5] 4.5% | [6] 5.65%

O=S(=O)(Cl)C1c2ccccc2-c2ccccc21
inactive: [1] 22.4% | [2] 20.1% | [3] 12.5% | [4] 15.7% | [5] 23.2% | [6] 23.4%

O=C(O)c1cc(Br)sc1Br
inactive: [1] 8.75% | [2] -12.4% | [3] -8.8% | [4] 0.7% | [5] -9.6% | [6] -15.1%

CCCCN(CCCC)C(=O)C(=O)C(C#N)c1ccc(C)cc1 (centres undefined)
inactive: [1] -7% | [2] -0.8% | [3] 6.15% | [4] 17.6% | [5] 20.7% | [6] -9.3%

Cc1nnc2c3[nH]c4ccccc4c3c(Cl)nn12
inactive: [1] -3.3% | [2] -7.25% | [3] 3.55% | [4] -52.2% | [5] -10.8% | [6] -11.1%

CCOC(=O)CCNc1nc(N)nc(C)c1NC=O
inactive: [1] -11.9% | [2] 5.55% | [3] -16.5% | [4] 9.7% | [5] 5.9% | [6] 16.9%
